Test results from PubChem BioAssay (EPA / NIEHS).
Inconclusive results are not listed. Active and inactive are the calls of the source. The calls were made as follows: active = hit-call score of the fitted dose curve at least 0.9, where 1 is the maximum; inconclusive = response in the unintended direction; inactive = score below 0.9.

The compounds below were run against human Casein Kinase 1-delta (CK1D), CSNK1D (gene 1453) (UniProt P48730) (assay: NVS_ENZ_hCK1D: NovaScreen (NVS) Enzymatic Assay for human Casein Kinase 1-delta (CK1D) (AID 2283148)).
human Casein Kinase 1-delta (CK1D), CSNK1D (gene 1453), sequence (P48730 whole entry, looked up): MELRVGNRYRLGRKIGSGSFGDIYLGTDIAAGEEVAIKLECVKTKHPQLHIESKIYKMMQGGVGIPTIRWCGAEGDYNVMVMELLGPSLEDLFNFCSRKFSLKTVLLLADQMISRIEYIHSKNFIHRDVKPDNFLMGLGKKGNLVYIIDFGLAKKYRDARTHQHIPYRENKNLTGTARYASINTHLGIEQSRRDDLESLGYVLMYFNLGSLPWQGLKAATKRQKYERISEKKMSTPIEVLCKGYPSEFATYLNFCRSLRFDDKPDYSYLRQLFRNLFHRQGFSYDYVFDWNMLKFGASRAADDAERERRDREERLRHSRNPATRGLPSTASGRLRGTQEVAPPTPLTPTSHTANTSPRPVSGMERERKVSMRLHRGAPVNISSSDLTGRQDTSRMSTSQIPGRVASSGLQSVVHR
Procedure, shortened: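 Recombinant human CK1-delta, cell-free; fluorescent substrate with electrophoretic mobility-shift separation of product, read 1 h after dosing. Single 25 uM duplicate screen, then concentration-response up to 50 uM; loss of signal vs DMSO.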

SMILES | outcome
COCC(C)OCC(C)O (stereo unspecified) | inactive
O=C(O)c1ccccc1C(c1ccc(O)cc1)c1ccc(O)cc1 | inactive
O=c1c(-c2ccc(O)cc2)coc2cc(O)ccc12 | inactive

These compounds were tested against human Colony Stimulating Factor 1 Receptor (CSF1R), CSF1R (gene 1436) (UniProt P07333) (assay: NVS_ENZ_hCSF1R: NovaScreen (NVS) Enzymatic Assay for human Colony Stimulating Factor 1 Receptor (CSF1R) (AID 2283150)).
human Colony Stimulating Factor 1 Receptor (CSF1R), CSF1R (gene 1436), sequence (P07333 whole entry, looked up): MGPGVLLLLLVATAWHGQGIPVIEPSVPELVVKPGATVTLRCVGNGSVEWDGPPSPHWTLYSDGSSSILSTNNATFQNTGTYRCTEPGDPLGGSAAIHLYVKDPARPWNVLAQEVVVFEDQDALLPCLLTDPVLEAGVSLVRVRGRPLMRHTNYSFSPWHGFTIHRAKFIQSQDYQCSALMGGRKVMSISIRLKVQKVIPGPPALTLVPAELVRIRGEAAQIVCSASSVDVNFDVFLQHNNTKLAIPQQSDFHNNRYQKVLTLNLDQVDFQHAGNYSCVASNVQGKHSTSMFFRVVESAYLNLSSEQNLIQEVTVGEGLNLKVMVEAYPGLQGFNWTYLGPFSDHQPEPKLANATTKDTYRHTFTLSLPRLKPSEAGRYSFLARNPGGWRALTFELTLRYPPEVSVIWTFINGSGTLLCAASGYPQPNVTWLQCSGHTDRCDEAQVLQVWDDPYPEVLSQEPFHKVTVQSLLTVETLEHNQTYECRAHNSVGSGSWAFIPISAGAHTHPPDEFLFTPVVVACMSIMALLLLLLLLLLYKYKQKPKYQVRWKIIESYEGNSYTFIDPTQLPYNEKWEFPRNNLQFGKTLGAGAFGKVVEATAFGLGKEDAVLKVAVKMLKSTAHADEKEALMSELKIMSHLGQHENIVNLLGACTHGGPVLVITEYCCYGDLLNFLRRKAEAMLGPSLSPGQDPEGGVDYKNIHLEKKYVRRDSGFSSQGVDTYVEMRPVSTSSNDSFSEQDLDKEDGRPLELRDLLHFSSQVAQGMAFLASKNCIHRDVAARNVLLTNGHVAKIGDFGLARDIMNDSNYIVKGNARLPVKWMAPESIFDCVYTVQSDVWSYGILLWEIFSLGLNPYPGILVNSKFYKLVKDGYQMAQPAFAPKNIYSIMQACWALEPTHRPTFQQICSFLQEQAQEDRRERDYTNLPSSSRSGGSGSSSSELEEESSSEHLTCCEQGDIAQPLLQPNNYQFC
Procedure, shortened: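 Cell-free recombinant human CSF1R kinase with fluorescent substrate, product separated by electrophoretic mobility shift; read 1 h after dosing. Primary screen at 25 uM in duplicate, actives then in concentration-response up to 50 uM, relative to DMSO.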

SMILES | outcome
COCC(C)OCC(C)O (stereo unspecified) | inactive
N#C[C@@H]1CC(F)(F)CN1C(=O)CNC1CC2CCC(C1)N2c1ncccn1 (stereo partly specified) | inactive
CCCOC(=O)c1ccc(O)cc1 | inactive

What follows are compounds tested against human Dual Specificity Protein Phosphatase 3 (DUSP3), DUSP3 (gene 1845) (UniProt P51452) (assay: NVS_ENZ_hDUSP3: NovaScreen (NVS) Enzymatic Assay for human Dual Specificity Protein Phosphatase 3 (DUSP3) (AID 2283152);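 also: phosphatase activity of recombinant human DUSP3 on a fluorogenic substrate without cells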).
human Dual Specificity Protein Phosphatase 3 (DUSP3), DUSP3 (gene 1845), sequence (P51452 whole entry, looked up): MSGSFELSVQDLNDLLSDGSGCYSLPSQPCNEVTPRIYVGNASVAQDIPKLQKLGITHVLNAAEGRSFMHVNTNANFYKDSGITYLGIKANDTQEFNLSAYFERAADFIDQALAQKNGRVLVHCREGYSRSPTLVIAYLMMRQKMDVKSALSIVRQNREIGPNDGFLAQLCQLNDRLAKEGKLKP
Procedure, shortened: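 Cell-free assay with recombinant human DUSP3 and fluorogenic substrate, read by fluorescence intensity. Primary screen ran duplicate at 25 uM; actives followed up in concentration series; loss of signal versus DMSO scored.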

SMILES | AC50 | outcome
CC(C)(C)CC(C)(C)c1ccc(O)c(-n2nc3ccccc3n2)c1 | 10.6 µM (active) | 
CCCCCCCCOC(=O)CCCCCCCCC(=O)OCCCCCCCC |  | inactive
ClC1=C(Cl)C(Cl)(Cl)C(Cl)=C1Cl | 16.3 µM (active) | 
CCCCCCCCCCCCCCCS(=O)(=O)Oc1ccccc1 |  | inactive
CCCCC(CC)COC(=O)CCCCC(=O)OCC(CC)CCCC (stereo unspecified) |  | inactive
